Reference: PubChem BioAssay (NCATS)
Results filed as inconclusive are left out. Calls of active or inactive are those of the source. Calls follow the shape of the dose curve; as a rule, active = well fitted curve in the direction sought with a large enough effect; inconclusive = small, poorly fitted or top-dose-only effect, or another doubt; inactive = no such curve, though single readings can be large; an effect the other way counts as inactive or inconclusive.

How the values were obtained:
[1] = Cellular Toxicity (caspase-3) SK-N-SH (AID 661); settings: SK-N-SH caspase-3 activation, qHTS; caspase-3 activation: at 91.7 µM (top of the series), DMSO as zero, staurosporine as full;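 also: 0% = DMSO basal and 100% = 10 µM staurosporine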
In short: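 Caspase 3/7 activation was read by luminogenic substrate cleavage after 16 hour treatment of SK-N-SH cells. Signal was scaled between DMSO and 10 uM staurosporine, and concentration-response data were fitted with the Hill equation for AC50.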

[2] = Cellular Toxicity (caspase-3) H-4-II-E (AID 663); settings: H-4-II-E rat hepatoma; Potency: caspase-3 activation; caspase-3 activation: at 92.2 µM (top of the series), scaled: DMSO 0%, 100 µM tamoxifen 100%;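 also: cells exposed to compound for 16 hr before readout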
In short: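 Caspase 3/7 activation measured by luminescent aminoluciferin substrate cleavage after 16 hr compound treatment of H-4-II-E cells in complete medium. Increase normalized between DMSO (basal) and 100 uM tamoxifen (100%); Hill-equation AC50 from concentration-response.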

[3] = Cellular Toxicity (caspase-3) N2a (AID 665); settings: Potency: caspase-3 activation;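 also: compound exposure lasted 16 h at 37 °C before readout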
In short: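 Caspase-3/7 activation measured as luminescence from Caspase-Glo reagent (1 h, room temperature) after 16 h compound exposure of mouse N2a cells. AC50 values from Hill-equation concentration-response, scaled between DMSO and 10 uM staurosporine.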

[4] = Cellular Toxicity (caspase-3) NIH 3T3 (AID 666);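 also: caspase signal read after 16 h compound exposure; 0% = DMSO basal and 100% = 100 µM tamoxifen stimulation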
In short: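 Caspase-Glo 3/7 luminescence reported caspase activation in 1000 NIH 3T3 cells/well after 16 h compound exposure at 37 C. DMSO set basal and 100 uM tamoxifen set 100% stimulation; concentration-response modeled with the Hill equation for AC50.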

[5] = Cellular Toxicity (caspase-3) Renal Proximal Tubule (AID 667);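 also: cells exposed to compound for 16 hours at 37 °C before detection; 0% = DMSO basal and 100% = 10 µM staurosporine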
In short: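 Primary rat proximal tubule cells, 1000/well, 5 h plating at 37 °C, then compound 16 h at 37 °C. Caspase-Glo 3/7 reagent, 1 h RT, luminescence. Normalized to DMSO (basal) and 10 uM staurosporine (100%); Hill-fit AC50.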

[6] = molecular target: Cytochrome P450 3A4 (Homo sapiens) (UniProt P08684); test: qHTS Assay for Inhibitors and Substrates of Cytochrome P450 3A4 (AID 884); also: % is scaled to controls: 0 for no effect and ±100 for the full control effect; nearly all actives have a fitted effect of over 50% in size
In short: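 Luminescent readout of luciferin produced by CYP3A4 (20 nM) dealkylation of Luciferin-PPXE, 25 uM (its KM). NADPH-driven reaction ran 60 min at RT after 10 min compound preincubation; data scaled to 57 uM ketoconazole as 100% inhibition.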

[7] = Cell Viability - LYMP2-001 (AID 921);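 also: 0% = DMSO only and full inhibition = tetraoctylammonium bromide control wells; nearly all actives have a fitted effect of over 70% in size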
In short: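 Human lymphoblastoid cells (Coriell), 2500 per well, were preincubated 5 hr at 37 C, then exposed to compounds in complete medium for 24 hr at 37 C. Cellular ATP was read by CellTiter-Glo luminescence; AC50 from Hill fits of concentration-response data.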

[8] = MultiTox-Fluor Cytotoxicity Assay - LYMP1-001 - Live Cells (AID 947);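 also: 0% = DMSO only and full inhibition = tetraoctylammonium bromide control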
[9] = Cell Viability - LYMP1-002 - Assay at 16 hr (AID 948);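 also: 0% = DMSO alone and full effect = 92 µM tetraoctylammonium bromide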
In short: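 Human lymphoblastoid cells (LYMP1-002), 2500/well, were preincubated 5 hr at 37 C, then exposed to compounds for 16 hr at 37 C in complete medium. Cellular ATP was read by CellTiter-Glo luminescence after 30 min at room temperature; AC50 from Hill fits.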

[10] = MultiTox-Fluor Cytotoxicity Assay - LYMP1-002 - Live Cells (AID 955); also: % is scaled to controls: 0 for no effect and ±100 for the full control effect
In short: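 After 16 h compound exposure at 37 C, live LYMP1-002 lymphoblastoid cells (2500/well) were quantified by cleavage of cell-permeant GF-AFC substrate, read at 405/510 nm after 60 min. Concentration-response fitted with Hill equation for AC50.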

[11] = MultiTox-Fluor Cytotoxicity Assay - LYMP1-002 - Dead Cells (AID 960);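 also: 0% = DMSO and 100% = tetraoctylammonium bromide; nearly all actives have a fitted effect of over 60% in size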
In short: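 Dead-cell fluorescence (Ex/Em 485/520) after 16 h compound exposure at 37 C of LYMP1-002 lymphoblastoid cells in complete medium; AC50 by Hill equation, with data scaled between DMSO and 15 uM tetraoctylammonium bromide.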

[12] = MultiTox-Fluor Cytotoxicity Assay - LYMP1-003 - Dead Cells (AID 961);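 also: 0% = DMSO and 100% = tetraoctylammonium bromide; nearly all actives have a fitted effect of over 70% in size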
In short: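 LYMP1-003 human lymphoblastoid cells (2500/well) exposed to compound 16 h at 37 C in complete medium; dead-cell protease read with bis-AAF-R110 fluorescence (Ex/Em 485/520) after 60 min at room temperature. Normalized to DMSO and 15 uM tetraoctylammonium bromide; AC50 from Hill fit.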

[13] = MultiTox-Fluor Cytotoxicity Assay - LYMP1-003 - Live Cells (AID 962);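 also: 0% = DMSO only and full loss = 92 µM tetraoctylammonium bromide; cytotoxic hits lower the live-cell protease signal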
In short: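 Live-cell protease activity (GF-AFC substrate, 405/510 nm, 60 min at room temperature) after 16 h, 37 C compound exposure of human lymphoblastoid LYMP1-003 cells; concentration-response fitted to the Hill equation for AC50.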

[14] = Cell Viability - LYMP1-003 - Assay at 24 hr (AID 963);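 also: plate controls were DMSO only for no effect and tetraoctylammonium bromide positive control for full effect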
In short: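 Concentration-response qHTS: ATP loss measured by CellTiter-Glo luminescence after 24 h compound exposure at 37 C. Cells were LYMP1-003 human lymphoblastoid, 2500 per well. AC50 derived via standard Hill equation modeling.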

[15] = Cell Viability - LYMP1-003 - Assay at 40 hr (AID 964); also: % is scaled to controls: 0 for no effect and ±100 for the full control effect; nearly all actives have a fitted effect of over 60% in size
In short: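 Viability is taken as cellular ATP, read by CellTiter-Glo luminescence after 40 h of compound exposure at 37 C. Cells: human lymphoblastoid line LYMP1-003 at 2500/well; AC50 values derived by Hill-equation fitting of concentration-response data.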

[16] = Cell Viability - LYMP2-004 (AID 966);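 also: plate controls were DMSO only for no effect and tetraoctylammonium bromide control for full effect; nearly all actives have a fitted effect of over 65% in size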
In short: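 AC50 values come from Hill modelling of concentration-dependent loss of intracellular ATP, measured by CellTiter-Glo luminescence. Human LYMP2-004 lymphoblastoid cells (2500/well) were exposed to compound for 24 h at 37 C.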

[17] = Cell Viability - LYMP2-005 (AID 967);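 also: plate controls were DMSO only for no effect and 92 µM tetraoctylammonium bromide control for full effect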
In short: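 CellTiter-Glo luminescence (cellular ATP) read-out; LYMP2-005 lymphoblastoid cells, 2500/well, 5 h pre-incubation, then 24 h compound exposure at 37 C in complete medium. Tetraoctylammonium bromide positive control; AC50 by standard Hill fit.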

[18] = Cell Viability - LYMP2-009 (AID 968);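 also: 0% = DMSO alone and the full-kill end = tetraoctylammonium bromide at 92 µM; nearly all actives have a fitted effect of over 55% in size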
[19] = Cell Viability - LYMP2-011 (AID 969);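 also: 0% = DMSO only and full inhibition = 92 µM tetraoctylammonium bromide; nearly all actives have a fitted effect of over 60% in size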
In short: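 Cytotoxicity qHTS with ATP content as read-out: lymphoblastoid cells (2500/well) exposed to compound for 24 h at 37 C, then luciferase luminescence measured. Concentration-response data fitted with the standard Hill equation to give AC50.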

[20] = Cell Viability - LYMP2-013 (AID 970);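 also: 0% = DMSO only and full inhibition = tetraoctylammonium bromide control; nearly all actives have a fitted effect of over 55% in size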
In short: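 qHTS cytotoxicity: ATP-dependent luminescence (CellTiter-Glo, 30 min room temperature) read after 24 h compound exposure at 37 C of 2500 LYMP2-013 lymphoblastoid cells per well. Concentration-response fitted with Hill equation to give AC50.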

[21] = Cell Viability - LYMP2-015 (AID 971);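 also: 0% = DMSO only and full effect = 92 µM tetraoctylammonium bromide; nearly all actives have a fitted effect of over 55% in size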
In short: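 Cytotoxicity readout: decrease in intracellular ATP (CellTiter-Glo luminescence) in 2500 LYMP2-015 lymphoblastoid cells/well after 24 h compound exposure at 37 C. Concentration-response data fitted with the standard Hill equation to give AC50.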

[22] = Cell Viability - LYMP2-017 (AID 972); also: % is scaled to controls: 0 for no effect and ±100 for the full control effect; nearly all actives have a fitted effect of over 55% in size
In short: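 CellTiter-Glo luminescence (cellular ATP, 30 min RT) measured cytotoxicity after 24 hr compound treatment at 37 C. Cells were a human lymphoblastoid line, LYMP2-017, plated at 2500/well and incubated 5 hr first; concentration-response fitted with Hill equation for AC50.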

Sequence of Cytochrome P450 3A4 (Homo sapiens) (P08684 whole entry, looked up): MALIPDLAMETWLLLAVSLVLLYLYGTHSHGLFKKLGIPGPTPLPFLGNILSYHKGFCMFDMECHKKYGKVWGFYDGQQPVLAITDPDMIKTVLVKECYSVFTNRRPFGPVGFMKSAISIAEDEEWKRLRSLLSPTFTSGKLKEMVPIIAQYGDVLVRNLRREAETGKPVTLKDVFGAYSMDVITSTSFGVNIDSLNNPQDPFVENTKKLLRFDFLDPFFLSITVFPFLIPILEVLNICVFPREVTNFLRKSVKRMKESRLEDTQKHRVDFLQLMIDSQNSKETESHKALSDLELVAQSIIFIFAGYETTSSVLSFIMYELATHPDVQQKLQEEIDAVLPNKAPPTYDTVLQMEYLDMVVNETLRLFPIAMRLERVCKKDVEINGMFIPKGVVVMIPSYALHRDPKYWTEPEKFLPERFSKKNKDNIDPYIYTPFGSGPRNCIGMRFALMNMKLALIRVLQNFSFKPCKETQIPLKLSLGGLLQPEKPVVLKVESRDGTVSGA

CCCCCC/C(C=O)=C\c1ccccc1
inactive: caspase-3 activation [1] -0.582% | caspase-3 activation [2] 0.146% | Potency [3] | Potency [4] | outcome [5] | Potency [6] | Potency [7] | Potency [8] | Potency [9] | Potency [10] | Potency [11] | Potency [12] | Potency [13] | Potency [14] | Potency [15] | Potency [16] | Potency [17] | Potency [18] | Potency [19] | Potency [20] | Potency [21] | Potency [22]
